The values below come from PubChem BioAssay (NCATS).

Results filed as inconclusive are left out. Values without a mark were called inactive. Calls follow the shape of the dose curve; as a rule, active = well fitted curve in the direction sought with a large enough effect; inconclusive = small, poorly fitted or top-dose-only effect, or another doubt; inactive = no such curve, though single readings can be large or run the other way.
% is scaled to controls: 0 for no effect and ±100 for the full control effect.

Sequence of Metallo-beta-lactamase type 2 (Klebsiella pneumoniae) (C7C422 whole entry, looked up): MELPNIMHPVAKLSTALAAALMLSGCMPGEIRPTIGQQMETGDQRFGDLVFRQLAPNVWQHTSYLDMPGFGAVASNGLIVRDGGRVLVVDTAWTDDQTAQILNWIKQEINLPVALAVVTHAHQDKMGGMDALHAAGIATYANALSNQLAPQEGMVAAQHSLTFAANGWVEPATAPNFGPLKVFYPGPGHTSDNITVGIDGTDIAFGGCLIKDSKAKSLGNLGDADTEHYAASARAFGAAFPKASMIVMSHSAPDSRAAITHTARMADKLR

This assay addresses Metallo-beta-lactamase type 2 (Klebsiella pneumoniae) (UniProt C7C422). In words: qHTS to identify inhibitors of the New Delhi Metallo-beta-lactamase (NDM): assay validation screen against the NCATS LOPAC Collection (AID 1794843).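 Also: nitrocefin turnover by NDM-1 measured as 485 nm absorbance at plateau.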 Conditions: NDM-1 enzyme, nitrocefin hydrolysis, absorbance 485 nm; series mostly up to 38.4 µM; activity change, negative = inhibition: at the top concentration. The essentials:
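NDM-1 at 2 nM final in 50 mM HEPES pH 7.0 with 1 uM ZnSO4 and 0.01% Tween20 was preincubated with library compounds in DMSO. Nitrocefin (50 uM stock) was then added, and absorbance at 485 nm was read at the kinetic plateau.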
Turning to `O=C(c1ccc2c(c1)OCCO2)N1CCCCC1`, the “activity change, negative = inhibition” value is -1.82%.
`c1ccc(C(NCCNC(c2ccccc2)c2ccccc2)c2ccccc2)cc1`: the “activity change, negative = inhibition” value was 3.17%.
`NC(=O)CC[C@H](N)C(=O)O`: the “activity change, negative = inhibition” value is -1.29%.
Regarding `OC1(c2ccc(Cl)cc2)CCN(Cc2c[nH]c3ccccc23)CC1`, the “activity change, negative = inhibition” value is -1.65%.
With `Cc1cccc(C(=O)NCN2CCN(c3ccccc3C#N)CC2)c1` the figure was -11.9%; with `COc1cc(CC(=O)O)ccc1O`, 0.908%.
As to `CCCn1c(=O)c2[nH]c(-c3ccc(S(=O)(=O)O)cc3)nc2n(CCC)c1=O`, the “activity change, negative = inhibition” value was -13.5%.
On to `NC(Cc1cccc(-c2ccccc2CP(=O)(O)O)c1)C(=O)O` (stereo not given), for which the “activity change, negative = inhibition” value is -2.71%.
Next, `NC(=Nc1ccccc1)NC(=O)c1nc(Cl)c(N)nc1N`: -1.98%.
With `COC(=O)[C@H](NC(=O)c1cc(-c2ccccc2)nc2ccccc12)c1ccccc1` the figure was -0.582%.
Turning to `OCC1NCC(O)C(O)C1O` (stereo not given), the “activity change, negative = inhibition” value is -0.247%.
Turning to `CC(=O)[C@H]1CCC2C3CC=C4C[C@@H](OS(=O)(=O)O)CC[C@]4(C)C3CC[C@@]21C` (stereo not given in full), the “activity change, negative = inhibition” value was -3.31%.
On to `O=C(O)Cc1c[nH]c2ccc(O)cc12`, for which the “activity change, negative = inhibition” value was 0.253%.
Turning to `NC1CCN(O)C1=O` (stereo not given), the “activity change, negative = inhibition” value is -5.98%.
`Oc1ccc(/C=C/c2ccc(/C=C/c3ccc(O)cc3)c(Br)c2)cc1`: the “activity change, negative = inhibition” value was -11.3%.
`NCCCCN`: the “activity change, negative = inhibition” value was -5.72%.
Next, `CC[n+]1c(/C=C/C=C2/N(C)c3ccccc3C2(C)C)sc2ccccc21`: 3.86%; `Cc1nc(N=Nc2ccc(S(=O)(=O)O)cc2S(=O)(=O)O)c(COP(=O)(O)O)c(C=O)c1O`: 12.4%.
For `N=C(N)SCCN`, the “activity change, negative = inhibition” value is 0.232%.
Consider `Nc1ncnc2c1nc(Br)n2C1OC2COP(=O)(O)O[C@@H]2C1O` (stereo not given in full), for which the “activity change, negative = inhibition” value is -1.77%.
